The record followed here is PubChem BioAssay (Tox21).

Values joined by “and” are separate entries in the source; they are usually repeats but may differ in a detail not shown here. Equal entries are not always repeated. Inconclusive results are not listed. A call without a number means that no potency is given here. A structure can be active in one record and inactive in another. Active and inactive are the calls of the source. The call rests on the fitted dose curve; in most records, active means well fitted inhibition curve with a large enough effect in the signal ratio in the repeat runs (not every such curve was filed as active); inconclusive means weak or mixed curves; inactive means flat fitted curve, though single readings scatter; the % refers to the signal ratio.
Potency means the concentration at half of the fitted maximal effect.

Sequence of Progesterone receptor (Homo sapiens) (P06401 whole entry, looked up): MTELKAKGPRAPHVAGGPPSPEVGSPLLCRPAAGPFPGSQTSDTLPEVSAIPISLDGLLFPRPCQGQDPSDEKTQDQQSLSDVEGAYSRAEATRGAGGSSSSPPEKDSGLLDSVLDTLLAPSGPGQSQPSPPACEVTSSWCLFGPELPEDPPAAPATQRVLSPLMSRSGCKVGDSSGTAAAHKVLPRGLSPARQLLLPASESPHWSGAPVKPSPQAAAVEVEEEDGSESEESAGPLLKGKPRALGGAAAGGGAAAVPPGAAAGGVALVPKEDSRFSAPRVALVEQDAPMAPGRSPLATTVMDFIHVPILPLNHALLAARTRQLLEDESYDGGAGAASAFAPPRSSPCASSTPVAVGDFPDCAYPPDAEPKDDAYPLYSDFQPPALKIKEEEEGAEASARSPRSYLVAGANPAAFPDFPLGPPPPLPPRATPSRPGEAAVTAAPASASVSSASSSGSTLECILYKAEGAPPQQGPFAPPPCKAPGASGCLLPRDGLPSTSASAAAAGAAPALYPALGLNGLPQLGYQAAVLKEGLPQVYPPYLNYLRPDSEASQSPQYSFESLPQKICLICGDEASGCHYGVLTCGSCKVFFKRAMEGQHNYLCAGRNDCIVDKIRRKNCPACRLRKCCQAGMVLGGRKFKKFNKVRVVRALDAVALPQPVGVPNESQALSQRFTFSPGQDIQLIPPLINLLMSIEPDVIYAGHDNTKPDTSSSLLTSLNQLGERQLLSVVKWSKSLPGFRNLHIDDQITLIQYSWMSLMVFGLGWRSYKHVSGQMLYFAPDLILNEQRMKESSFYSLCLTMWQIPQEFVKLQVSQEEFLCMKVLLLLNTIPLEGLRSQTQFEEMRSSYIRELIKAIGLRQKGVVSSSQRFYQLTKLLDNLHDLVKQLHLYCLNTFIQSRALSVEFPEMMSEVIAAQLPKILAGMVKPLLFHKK

The test concerns the target Progesterone receptor (Homo sapiens) (UniProt P06401). Put plainly: qHTS assay to identify small molecule antagonists of the progesterone receptor (PR) signaling pathway (AID 1346795). The note with it: PR-UAS-bla HEK293T, beta-lactamase FRET ratio, 16 h; series mostly up to 92.4 µM. From the text:
National Center for Advancing Translational Sciences [NCATS]
NIH Chemical Genomics Center [NCGC]
U.S. Environmental Protection Agency [EPA]
National Institutes of Environmental Health Sciences [NIEHS]
National Toxicology Program [NTP]
U.S. Food and Drug Administration [FDA]
Progesterone receptor (PR), a nuclear hormone receptor, plays an important role in development, metabolic homeostasis and reproduction. […] Endocrine disrupting chemicals (EDCs) and their interactions with steroid hormone receptors like PR causes disruption of normal endocrine function. To identify the compounds that inhibit PR signaling, a PR-UAS-bla GripTite cell line i.e. PR-UAS-bla HEK293T (Invitrogen, Carlsbad, CA, USA) containing a beta-lactamase reporter gene under the control of an Upstream Activator Sequence (UAS) was used to screen Tox21 10K compound library.
Tox21 Assay Protocol Summary:
PR-UAS-bla HEK293T cells were dispensed at 3,000 cells/4 uL of assay medium containing 2% charcoal stripped FBS per well into black wall/clear-bottom 1536-well plates using a Multidrop Combi (ThermoFisher Scientific, Waltham, MA) dispenser. After the assay plates were incubated at a 37C and 5% CO2 for 6 hr, 23 nL of compounds dissolved in DMSO, positive controls or DMSO only was transferred to the assay plate by a Pintool station (Kalypsys, San Diego, CA), followed by addition of 1 uL (1nM as final concentration) of Promegestone (R5020) in assay medium using a BioRAPTR FRD (Flying Reagent Dispenser, Aurora Discovery, San Diego, CA). The plates were incubated at 37C and 5% CO2 for 16 hr. Then 1 uL of LiveBLAzer B/G FRET substrate was added using a FRD. After the plates were incubated at room temperature for 2 hours, fluorescence intensity was measured by an Envision plate reader (PerkinElmer, Shelton, CT).
A general note: qHTS replaces the single test concentration by a dilution series.
As to `C/C(=C(/OCCOc1ccc(Cl)cc1)c1ccc(Cl)cc1Cl)n1ccnc1`, the Potency is 8.41 µM (active).
The result for `COc1cccc(N)c1` reads “inactive”; that for `O=C1C=CC(=O)N1c1ccc(Cc2ccc(N3C(=O)C=CC3=O)cc2)cc1`, “inactive”; that for `O=C(Nc1ccc(Oc2ccc(Cl)cc2)c(Cl)c1)c1cc(I)cc(I)c1O`, 23.7 µM (active).
The result for `COc1cc(/C=C/C(=O)O[C@H]2CC[C@]34C[C@]35CC[C@]3(C)[C@@H]([C@H](C)CCC=C(C)C)CC[C@@]3(C)[C@@H]5CC[C@H]4C2(C)C)ccc1O` reads “inactive”; that for `Nc1ccc(N)c2ccccc12`, 54.4 µM (active).
To `CCC1OCC(COc2ccc(Oc3ccccc3)cc2)O1` (stereo not given) belongs 54.5 µM (active); to `CS(=O)(=O)CCNCc1ccc(-c2ccc3ncnc(Nc4ccc(OCc5cccc(F)c5)c(Cl)c4)c3c2)o1`, 7.5 µM (active).
In the case of `Oc1ccc(N=Nc2ccccc2)cc1`, the Potency was 19.6 µM (active).
For `CCCCCCC[N+](CC)(CC)CCCCc1ccc(Cl)cc1`, the Potency result is “inactive”.
The result for `CC1=NC(C)OC1C` (stereo not given) reads “inactive”.
The result for `C[C@H]1[C@H]2CC[C@H]3[C@@H]4CC=C5C[C@@H](N(C)C)CC[C@]5(C)[C@H]4CC[C@]23CN1C` reads “inactive”; that for `NC(=NCCCCCCN=C(N)/N=C(\N)Nc1ccc(Cl)cc1)/N=C(\N)Nc1ccc(Cl)cc1`, “inactive and 55.5 µM (active)”.
Take `Cc1nc(-c2ccc3c(c2)CCN(CCC2CCC(NC(=O)/C=C/c4ccc(F)cc4)CC2)CC3)no1` (stereo not given): the Potency entry was “inactive”.
For `O=C1CCCc2c1cc1ccc3cccc4ccc2c1c34`, the Potency was 3.48 µM (active).
The result for `CCCC(C)c1ccccc1O` (stereo not given) reads “inactive”.
To `O=C1c2c(O)ccc(Nc3ccc(CCO)cc3)c2C(=O)c2c([N+](=O)[O-])ccc(O)c21` belongs “inactive”; to `C[n+]1cc2c3c(ccc2c2ccc4cc5c(cc4c21)OCO5)OCO3`, 2.59 µM (active).
To `Oc1c(Cl)cc(Cl)c2cccnc12` belongs 0.841 µM (active); to `CC(C)CCCCCCCCCCCCCCC(=O)O`, “inactive”; to `CCCCCCCCCCCC(=O)NCCCN(C)C`, 61.1 µM (active).
On to `Cc1c(C)c2c(c(C)c1O)CCC(C)(COc1ccc(CC3SC(=O)NC3=O)cc1)O2` (stereo not given), for which the Potency was 18.8 µM (active).
`CCCCCCCCCCCCCCCC[N+](C)(C)CCN(Cc1ccc(OC)cc1)c1ncccn1`: the Potency entry is “inactive”.
The result for `Cc1cccc(N(C)C(=S)Oc2ccc3c(c2)C2CCC3C2)c1` (stereo not given) reads 15 µM (active); that for `CO[Si](CCCNc1ccccc1)(OC)OC`, “inactive”.
The result for `COc1ccc(-c2ccc3cc(C(=O)O)ccc3c2)cc1C12CC3CC(CC(C3)C1)C2` reads “inactive”; that for `CSc1ccc(C(=O)c2[nH]c(=O)[nH]c2C)cc1`, “inactive”; that for `CN1CCN(CCC(=O)N2c3ccccc3Sc3ccc(C(F)(F)F)cc32)CC1`, 26.6 µM (active).
To `CC(C)c1ccc2c(c1)CC[C@H]1[C@](C)(CN)CCC[C@]21C` belongs “inactive”; to `Oc1cc2ccccc2c2ccccc12`, 6.11 µM (active); to `CCC(N)(CO)CO`, “inactive”.
With `Clc1ccc2nsnc2c1NC1=NCCN1`, the Potency result was “inactive”.
As to `CCc1oc2ccccc2c1C(=O)c1cc(Br)c(O)c(Br)c1`, the Potency was 23.7 µM (active).
The result for `O=C(NO)C1(NS(=O)(=O)c2ccc(Oc3ccc(F)cc3)cc2)CCOCC1` reads “inactive”.
The result for `CC[C@H](c1ccc(O)cc1)[C@@H](CC)c1ccc(O)cc1` reads 7.7 µM (active) and 7.5 µM (active).
The result for `COC(=O)c1cc(Cl)ccc1OC` reads “inactive”; that for `Nc1ccc2cc(S(=O)(=O)O)cc(O)c2c1N=Nc1ccccc1C(F)(F)F`, “inactive”.
`Cc1c(C)c2c(c(C)c1OC(=O)CCC(=O)O)CC[C@@](C)(CCC[C@H](C)CCC[C@H](C)CCCC(C)C)O2`: the Potency result is “inactive”.
The result for `CNCc1cc(F)ccc1Oc1ccc(Cl)c(Cl)c1` reads 61.1 µM (active); that for `NC(=O)C1(N2CCCCC2)CCN(CCCN2c3ccccc3CCc3ccc(Cl)cc32)CC1`, 23.7 µM (active).
